Experimental data published in PubChem BioAssay (NCI).
The panel holds about 79,000 compounds, 15% with a hit somewhere; the sample as a whole holds those more often. The source made the active and inactive calls. Cut-off read from the data, not from the text of the source: active = growth inhibition above about 70%; inactive = the rest.

Columns and labels:
[1] = NCI Yeast Anticancer Drug Screen. Data for the rad52 strain (AID 147);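 note: 0% = growth of vehicle-treated control cultures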; conditions: S. cerevisiae rad52 mutant growth inhibition, active compounds read high
How it was run: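 DNA repair-defective yeast; compound exposure; growth scored against vehicle controls.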

[2] = NCI Yeast Anticancer Drug Screen. Data for the wt1 strain (AID 149);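 note: 0% = growth of vehicle-treated wt1 cultures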; conditions: S. cerevisiae wt1 strain (SPY 50644) growth inhibition, active compounds read high
How it was run: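 wt1 yeast, compound-treated; % growth inhibition vs vehicle control.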

[3] = NCI Yeast Anticancer Drug Screen. Data for the rad50EPP+ strain (AID 151);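 note: 0% = growth of vehicle-treated control cultures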; conditions: S. cerevisiae rad50 mutant strain, active compounds read high
How it was run: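 rad50EPP+ yeast treated with test compounds. Readout: growth vs vehicle control.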

[4] = NCI Yeast Anticancer Drug Screen. Data for the rad50 strain (AID 155);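 note: 0% = growth of vehicle-only cultures of the same strain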; conditions: S. cerevisiae rad50 strain growth inhibition, active compounds read high
How it was run: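 Genetically altered yeast (DNA repair pathway); compound treatment; growth inhibition vs vehicle ctrl.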

[5] = NCI Yeast Anticancer Drug Screen. Data for the mec2-1 strain (AID 157); conditions: S. cerevisiae mec2-1 strain, active compounds read high
How it was run: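 Growth inhibition is read against vehicle-treated controls after compound exposure of the mec2-1 yeast strain, which is defective in DNA damage repair or cell cycle control.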

[6] = NCI Yeast Anticancer Drug Screen. Data for the rad14 strain (AID 159);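 note: 0% = growth of vehicle-treated control cultures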; conditions: S. cerevisiae rad14 strain growth inhibition, active compounds read high
How it was run: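 Test compounds were applied to a repair-deficient yeast strain. Its growth was then compared with that of cultures given vehicle alone, and inhibition was expressed relative to those controls.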

[7] = NCI Yeast Anticancer Drug Screen. Data for the sgs1 mgt1 strain (AID 161);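 note: 0% = growth of cultures given vehicle only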; conditions: S. cerevisiae sgs1 mgt1 strain, active compounds read high
How it was run: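 Percent growth inhibition was derived by comparing compound-exposed mutant yeast with vehicle-exposed cultures. The strain carries alterations in DNA damage repair.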

[8] = NCI Yeast Anticancer Drug Screen. Data for the CLN2oe strain (AID 163);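 note: 0% = growth of vehicle-only control cultures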; conditions: S. cerevisiae CLN2oe strain, active compounds read high
How it was run: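 Compound-treated yeast; growth vs vehicle ctrl = % inhibition. Genetically altered strain (cell-cycle control).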

[9] = NCI Yeast Anticancer Drug Screen. Data for the cln2 rad14 strain (AID 165);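 note: 0% = growth equal to vehicle treated cultures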; conditions: S. cerevisiae cln2 rad14 strain, active compounds read high
How it was run: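 Growth inhibition, relative to vehicle-treated controls, is the read-out. The test organism is a yeast strain with defined genetic alterations, cln2 rad14.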

[10] = NCI Yeast Anticancer Drug Screen. Data for the bub3 strain (AID 167); conditions: S. cerevisiae bub3 mutant strain, active compounds read high
How it was run: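 Yeast carrying a defined mutation is treated with each compound, and growth is compared with that of vehicle-exposed cells to give inhibition.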

[11] = NCI Yeast Anticancer Drug Screen. Data for the wt2 strain (AID 169);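 note: 0% = growth of vehicle-treated yeast cultures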; conditions: S. cerevisiae wt2 strain growth inhibition, active compounds read high
How it was run: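 Compound exposure of yeast; growth compared with vehicle controls; inhibition reported.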

[12] = NCI Yeast Anticancer Drug Screen. Data for the sgs1 strain (AID 173);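 note: 0% = growth of vehicle-only control cultures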; conditions: S. cerevisiae sgs1 mutant, active compounds read high
How it was run: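 Compounds applied to genetically altered yeast; growth compared with vehicle-treated cultures to give % inhibition.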

[13] = NCI Yeast Anticancer Drug Screen. Data for the mlh1 rad18 strain (AID 175); conditions: S. cerevisiae mlh1 rad18 strain growth inhibition, active compounds read high
How it was run: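 Cells of a genetically altered yeast strain, deficient in DNA damage repair, were treated with compound. Their growth was then compared with that of vehicle-treated cultures to give inhibition.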

[14] = NCI Yeast Anticancer Drug Screen. Data for the rad18 strain (AID 177); conditions: S. cerevisiae rad18 mutant growth inhibition, active compounds read high
How it was run: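 Compounds are applied to a repair-deficient yeast strain, and growth is compared with that of vehicle-treated cultures to give percent inhibition.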

[15] = NCI Yeast Anticancer Drug Screen. Data for the mlh1 strain (AID 171);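 note: 0% = growth of vehicle-treated control cultures of the same strain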; conditions: S. cerevisiae mlh1 strain growth inhibition, active compounds read high
How it was run: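 Compounds are applied to a genetically altered yeast strain, and its growth is compared with that of vehicle-treated cultures to give percent inhibition.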

[16] = at 5.0 µM (retest, dose inferred, filed as 0.5)
[17] = at 50.0 µM (retest, dose inferred, filed as 5.0)

Measured: growth inhibition

Nc1cc(S(N)(=O)=O)ccc1SSc1ccc(S(N)(=O)=O)cc1N
active: [1]; at 100.0 µM 81% | [3]; at 33.0 µM 79% | [3]; at 100.0 µM 93% | [4]; at 50.0 µM 71.6% | [4]; at 100.0 µM 71% | [6]; at 100.0 µM 89% | [12]; at 100.0 µM 82% | [13]; at 50.0 µM 73% | [14]; at 100.0 µM 78%
inactive: [1]; at 1.2 µM 1% | [1]; at 3.7 µM 10% | [1]; at 11.0 µM 21% | [1]; at 33.0 µM 50% | [2]; at 1.2 µM 1% | [2]; at 3.7 µM -2% | [2]; at 11.0 µM 0% | [2]; at 33.0 µM 12% | [2]; at 100.0 µM 51% | [3]; at 1.2 µM -2% | [3]; at 3.7 µM 2% | [3]; at 11.0 µM 19% | [4]; at 1.2 µM 5% | [4]; at 3.7 µM 8% | [4]; [16] 13% | [4]; at 11.0 µM 22% | [4]; at 33.0 µM 33% | [4]; [17] 52% | [5]; at 1.2 µM 1% | [5]; at 3.7 µM 5% | [5]; [16] 9% | [5]; at 11.0 µM 12% | [5]; at 33.0 µM 29% | [5]; [17] 10% | [5]; at 50.0 µM 41.1% | [5]; at 100.0 µM 63% | [6]; at 1.2 µM 1% | [6]; at 3.7 µM -7% | [6]; at 11.0 µM 3% | [6]; at 33.0 µM 12% | [7]; [16] -7% | [7]; [17] 55% | [7]; at 50.0 µM 56.6% | [8]; at 1.2 µM 1% | [8]; at 3.7 µM -1% | [8]; at 11.0 µM 2% | [8]; at 33.0 µM 13% | [8]; at 100.0 µM 49% | [9]; [16] 16% | [9]; [17] 0% | [9]; at 50.0 µM 21.7% | [10]; at 1.2 µM -1% | [10]; at 3.7 µM 3% | [10]; [16] -21% | [10]; at 11.0 µM 9% | [10]; at 33.0 µM 21% | [10]; [17] 12% | [10]; at 50.0 µM 62.3% | [10]; at 100.0 µM 67% | [11]; at 1.2 µM -1% | [11]; at 3.7 µM -1% | [11]; at 11.0 µM 4% | [11]; at 33.0 µM 27% | [11]; at 100.0 µM 54% | [12]; at 1.2 µM 2% | [12]; at 3.7 µM 9% | [12]; at 11.0 µM 26% | [12]; at 33.0 µM 53% | [13]; [16] 5% | [13]; [17] 31% | [14]; at 1.2 µM -14% | [14]; at 3.7 µM 7% | [14]; at 11.0 µM 28% | [14]; at 33.0 µM 52%

O=Nn1c2ccccc2c2cc([N+](=O)[O-])ccc21
active: [1]; at 33.0 µM 88% | [1]; at 100.0 µM 95% | [2]; at 100.0 µM 92% | [3]; at 100.0 µM 85% | [4]; at 33.0 µM 89% | [4]; [17] 92% | [4]; at 50.0 µM 81.9% | [4]; at 100.0 µM 93% | [5]; [17] 91% | [5]; at 50.0 µM 75.8% | [5]; at 100.0 µM 93% | [6]; at 100.0 µM 93% | [7]; at 50.0 µM 84.5% | [8]; at 100.0 µM 94% | [10]; at 33.0 µM 88% | [10]; [17] 71% | [10]; at 50.0 µM 84.8% | [10]; at 100.0 µM 96% | [11]; at 100.0 µM 91% | [15]; at 100.0 µM 89% | [12]; at 100.0 µM 92% | [13]; [17] 97% | [13]; at 50.0 µM 80% | [14]; at 33.0 µM 84% | [14]; at 100.0 µM 93%
inactive: [1]; at 1.2 µM -6% | [1]; at 3.7 µM 11% | [1]; at 11.0 µM 51% | [2]; at 1.2 µM -27% | [2]; at 3.7 µM -23% | [2]; at 11.0 µM -14% | [2]; at 33.0 µM 49% | [3]; at 1.2 µM 8% | [3]; at 3.7 µM 15% | [3]; at 11.0 µM 27% | [3]; at 33.0 µM 66% | [4]; at 1.2 µM 15% | [4]; at 3.7 µM 24% | [4]; [16] 47% | [4]; at 11.0 µM 53% | [5]; at 1.2 µM -16% | [5]; at 3.7 µM -1% | [5]; [16] 51% | [5]; at 11.0 µM 11% | [5]; at 33.0 µM 59% | [6]; at 1.2 µM -19% | [6]; at 3.7 µM -5% | [6]; at 11.0 µM 1% | [6]; at 33.0 µM 61% | [7]; [16] -26% | [7]; [17] 27% | [8]; at 1.2 µM -32% | [8]; at 3.7 µM -9% | [8]; at 11.0 µM -9% | [8]; at 33.0 µM 55% | [10]; at 1.2 µM 4% | [10]; at 3.7 µM 19% | [10]; [16] 19% | [10]; at 11.0 µM 55% | [11]; at 1.2 µM -28% | [11]; at 3.7 µM -22% | [11]; at 11.0 µM 8% | [11]; at 33.0 µM 59% | [15]; at 1.2 µM -35% | [15]; at 3.7 µM -29% | [15]; at 11.0 µM -3% | [15]; at 33.0 µM 48% | [12]; at 1.2 µM -8% | [12]; at 3.7 µM -14% | [12]; at 11.0 µM -1% | [12]; at 33.0 µM 65% | [13]; [16] 39% | [14]; at 1.2 µM -10% | [14]; at 3.7 µM -6% | [14]; at 11.0 µM 37%
